Out of some 1,400 compounds screened, about 140 (10%) were called active. A selection follows. Entries with a potency or affinity are not part of this list. A number with no mark means an inactive call.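 The calls were made as follows: active = Half-maximal inhibitory dose from the fit at or below ten times the top valid tested dose; inconclusive = Invalid fit, or flat curve showing 30 to 70% inhibition; inactive = the rest.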

These results are taken from PubChem BioAssay AID488835 (Broad Institute, 2010).

In this assay the target is Lysine-specific demethylase 4C (Homo sapiens) (UniProt Q9H3R0). Kind of assay: inhibition of JMJD2C H3K9me3 demethylation – biochemical, DELFIA europium, cherry-picked samples, dose response (AID 488835).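 Also: signal is the H3K9me2 demethylation product detected by a dimethyl-specific antibody.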 Particulars: GST-JMJD2C(1-420); series mostly up to 6 µM; activity change, negative = inhibition: at the top concentration.
Chain of Lysine-specific demethylase 4C (Homo sapiens) (Q9H3R0 1-420 limits assumed): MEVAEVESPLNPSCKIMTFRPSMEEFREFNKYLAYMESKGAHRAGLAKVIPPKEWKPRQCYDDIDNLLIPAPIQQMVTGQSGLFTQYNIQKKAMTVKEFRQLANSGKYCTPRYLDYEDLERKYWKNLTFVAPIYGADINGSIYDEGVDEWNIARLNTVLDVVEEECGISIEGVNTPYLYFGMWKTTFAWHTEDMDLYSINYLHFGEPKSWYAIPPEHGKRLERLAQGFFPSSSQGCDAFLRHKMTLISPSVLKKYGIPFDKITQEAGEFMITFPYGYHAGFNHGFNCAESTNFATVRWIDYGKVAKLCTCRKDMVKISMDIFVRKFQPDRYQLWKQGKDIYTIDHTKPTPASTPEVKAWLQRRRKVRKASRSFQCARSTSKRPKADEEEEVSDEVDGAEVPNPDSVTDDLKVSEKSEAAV
Regarding `O=C(Cn1c(=O)sc2ccccc21)NCc1ccco1`, the “activity change, negative = inhibition” value was 5.44%.

Turning to `CS(=O)(=O)N(CCc1ccccc1)CC(=O)NCc1ccc(Cl)cc1`, the “activity change, negative = inhibition” value is 0.000961%.

On to `COc1ccccc1Nc1ncnc2ccccc12`, for which the “activity change, negative = inhibition” value is 7.2%.

Turning to `Cc1ccc(NC(=O)CSc2cccc[n+]2[O-])c([N+](=O)[O-])c1`, the “activity change, negative = inhibition” value is 2.02%.

Consider `Cc1cc(C)cc(C(=O)N2CCC(C(N)=O)CC2)c1`, for which the “activity change, negative = inhibition” value was 3.06%.

Turning to `O=C(/C=C/c1ccc2c(c1)OCO2)NCCS(=O)(=O)N1CCN(c2ccc(F)cc2)CC1`, the “activity change, negative = inhibition” value was -1.44%.

Consider `COc1ccc(NC(=O)O/N=C/c2ccccc2)cc1`, for which the “activity change, negative = inhibition” value was 1.47%.

For `O=C(N/N=C/c1ccccc1)c1c(O)c2ccccc2[nH]c1=O`, the “activity change, negative = inhibition” value was 7.7%.

`CC(C)Cn1c(N)c(C(=O)COC(=O)c2c(O)c(Cl)cc(Cl)c2Cl)c(=O)n(C)c1=O`: the “activity change, negative = inhibition” value was 13.9%.

Regarding `CC(=O)C[C@@H](O)CC(=O)[C@H]1OC(=O)CCCCCc2ccccc21`, the “activity change, negative = inhibition” value is 15.1%.

Take `Cn1c(=N)n(CC(O)c2ccccc2)c2ccccc21` (stereo unspecified): the “activity change, negative = inhibition” value is 22.9%.

With `COc1cccc(NC(=O)COC(=O)c2ccc(S(=O)(=O)NCc3ccco3)cc2)c1`, the “activity change, negative = inhibition” value was -4.04%.

Turning to `CSCCC(NS(=O)(=O)c1ccc(Cl)cc1)C(=O)O` (stereo unspecified), the “activity change, negative = inhibition” value is 5.12%.

With `O=C(CSc1nc2ccccc2c(=O)n1Cc1ccc(C(=O)NC2CC2)cc1)NCc1ccco1`, the “activity change, negative = inhibition” value was -1.55%.

Turning to `Cc1nnc(SCc2nc3ccccc3[nH]2)s1`, the “activity change, negative = inhibition” value was 8.43%.

For the compound `CCCC(=O)Nc1nc2c(c(=O)[nH]1)CCCC2`, the “activity change, negative = inhibition” value is -0.233%.

As to `COc1ccc(C(=O)N2CCC(C(=O)NCc3ccccn3)CC2)cc1`, the “activity change, negative = inhibition” value is 3.25%.

With `COc1ccc(N=Cc2cccc(C)c2O)cc1Cl`, the “activity change, negative = inhibition” value is -0.494%.

On to `O=C(NC(=S)Nc1ccccn1)c1ccc([N+](=O)[O-])cc1`, for which the “activity change, negative = inhibition” value was 9.17%.

Consider `CN(C)c1ccc(C2Nc3ccccc3C(=O)N2CCN2CCNC2=O)cc1` (stereo unspecified), for which the “activity change, negative = inhibition” value is -1.83%.

Turning to `COc1ccc(/C=C2\Sc3ccc(C(=O)N4CCCC4)cc3N(C)C2=O)cc1OC`, the “activity change, negative = inhibition” value is -8.78%.

For `Cc1ccc(NC(=O)CSc2nc3c(c(=O)[nH]2)CN(Cc2ccc(F)cc2)CC3)cc1C`, the “activity change, negative = inhibition” value was -5.7%.

Consider `O=c1cc(-c2ccc(O)c(O)c2)oc2c(C3O[C@H](CO)[C@@H](O)[C@H](O)[C@H]3O)c(O)cc(O)c12` (stereo partly specified), for which the “activity change, negative = inhibition” value was -63.3%.

With `CC(=O)c1ccc(O[C@@H]2O[C@H](CO)[C@@H](O)[C@H](O)[C@H]2O)cc1`, the “activity change, negative = inhibition” value was 13.2%.

For `CC(C)n1cnc2c(NCc3ccccc3)nc(NCc3ccccc3)nc21`, the “activity change, negative = inhibition” value is -3.21%.

For the compound `Cn1nnc(NC(=O)CSc2ccc(Cl)cc2)n1`, the “activity change, negative = inhibition” value is -1.87%.

Regarding `Cc1cccn2c(=O)c(/C=N/O)c(N3CCCC3)nc12`, the “activity change, negative = inhibition” value is 7.05%.

Take `Cc1ccc(NC(=O)CSc2ncc(S(=O)(=O)c3ccccc3)c(=O)[nH]2)cc1C`: the “activity change, negative = inhibition” value is 7.83%.

Take `Cc1cc(C)nc(NCc2ccc(Cl)cc2)n1`: the “activity change, negative = inhibition” value is -2.03%.

Consider `Cn1c(=O)[nH]c(=O)c2c1nc(N1CCOCC1)n2CCc1ccccc1`, for which the “activity change, negative = inhibition” value was -7%.

As to `COc1ccc(NC(=O)N(C)C[C@H]2Oc3c(NC(=O)C4CC4)cccc3C(=O)N([C@H](C)CO)C[C@@H]2C)cc1`, the “activity change, negative = inhibition” value is 4.36%.

As for `Cc1occc1-c1nnc(SCC(=O)c2cc3ccccc3oc2=O)o1`, the “activity change, negative = inhibition” value was -0.848%.

As to `Cc1ccc(CCNC(=O)C23C[C@H]4C[C@@H](C2)CC(n2nnc(C)n2)(C4)C3)cc1`, the “activity change, negative = inhibition” value is 5.08%.

Consider `CCOC(=O)c1oc2ccccc2c1COC(=O)C(C)NC(=O)c1ccco1` (stereo unspecified), for which the “activity change, negative = inhibition” value was -4.12%.

In the case of `COc1ccccc1-n1c(SCC(=O)N2CCCC2)nc2cccnc21`, the “activity change, negative = inhibition” value was 2.93%.

Consider `COc1cc(/C=N/N2CCN(c3ccccc3OC)CC2)ccc1O`, for which the “activity change, negative = inhibition” value was 4.01%.

Turning to `CCCn1nnnc1SCC(=O)NCc1ccc(OC)cc1`, the “activity change, negative = inhibition” value was 7.3%.

Take `CCOC(=O)c1[nH]c(CSc2nnnn2-c2ccccc2C)c(C(=O)OCC)c1C`: the “activity change, negative = inhibition” value is 1.98%.

`CCN(C[C@H]1N[C@@](C)(C(=O)OC)[C@H]2C(=O)N(Cc3ccccc3)C(=O)[C@@H]12)C(=O)Nc1ccc(Cl)cc1`: the “activity change, negative = inhibition” value was 2.49%.

On to `O=C(Cc1ccccc1)NNC(=O)c1cccs1`, for which the “activity change, negative = inhibition” value is 5.46%.

With `CCC(=O)Nc1ccc(NC(=O)Cc2ccccc2)cn1`, the “activity change, negative = inhibition” value is -1.91% [at 1.6 µM].

`O=C(NC1(O)C(=O)c2ccccc2C1=O)c1c(Cl)cccc1Cl`: the “activity change, negative = inhibition” value was 6.07%.

Turning to `CCC(C)[C@H](NC(=O)NCc1ccccc1Cl)C(=O)O` (stereo partly specified), the “activity change, negative = inhibition” value is -2.17%.

With `C#CCOCCOCCOCCNc1nc(N2CCN(C(=O)[C@H](CCC(=O)O)n3cc([C@@H](N)CCCCN)nn3)CC2)nc(N2CCN(C(=O)[C@H](CCC(=O)O)n3cc([C@@H](N)CCCCN)nn3)CC2)n1`, the “activity change, negative = inhibition” value was -1.73%.

Regarding `Cc1sc2ncnc(OCC(=O)N3CCN(S(=O)(=O)c4ccc(Cl)cc4)CC3)c2c1C`, the “activity change, negative = inhibition” value is 4.3%.

Consider `Cc1onc(-c2c(F)cccc2Cl)c1C(=O)NC1CC1`, for which the “activity change, negative = inhibition” value is -4.82%.

As to `COC(=O)c1ccc(-c2sc3nc(N4CCOCC4)c4c(c3c2N)CC(C)(C)OC4)o1`, the “activity change, negative = inhibition” value is 5.56% [at 1.6 µM].

`COc1cc(C(C(=O)NC2CCCCC2)N(Cc2cccs2)C(=O)Cc2c[nH]c3ccccc23)cc(OC)c1OC` (stereo unspecified): the “activity change, negative = inhibition” value was 6.08%.

For the compound `COc1ccc(C)cc1-n1nnnc1SC/C(O)=C(\C#N)c1nc2ccccc2[nH]1`, the “activity change, negative = inhibition” value was 2.42%.

With `CN1CCN(CC(=O)Nc2ccc(S(=O)(=O)N(C)C)cc2)CC1`, the “activity change, negative = inhibition” value was -10.7%.

With `CCOC(=O)c1cc2nc(Nc3ccc(OC)cc3)sc2s1`, the “activity change, negative = inhibition” value was -2.53%.
